Shiga toxin inh: A qHTS for Small Molecule Inhibitors of Shiga Toxin; Vero cells, Shiga toxin protein synthesis inhibition reporter; AID 2315, 2010; inhibition, % at 38.7 µM; 290,000 tested, 9.2% active; in the data active = inhibition mostly above about 28%, no sharp cut-off; inactive = mostly below about 43%
VACV mCherry inh: qHTS for Stage-Specific Inhibitors of Vaccinia Orthopoxvirus: mCherry Reporter Primary qHTS. Vaccinia virus mCherry reporter infection, fluorescence. Potency, µM (highest dose often 36.5 µM), actives largely listed as inhibitors. 310,000 tested, 0.63% active. AID 720579, 2013; calls by dose curve; tested in A549 cells; also: nearly all actives have a fitted effect of over 35% in size
LASV entry inh: qHTS for Inhibitors of binding or entry into cells for Lassa Virus | Lassa virus pseudotype entry inhibition, cell reporter | Potency, µM (series often up to 37.9 µM), most hits filed as inhibitors | 300,000 tested, 1.2% active | AID 540256, 2011; calls by dose curve; tested in HEK293 cells; also: nearly all actives have a fitted effect of over 50% in size
VACV Venus inh: qHTS for Stage-Specific Inhibitors of Vaccinia Orthopoxvirus: Venus Reporter Primary qHTS. 330,000 tested, 0.46% active. Vaccinia virus Venus reporter expression, fluorescence. Potency, µM (doses to about 36.5 µM), most hits filed as inhibitors; calls by dose curve; tested in A549 cells; also: nearly all actives have a fitted effect of over 30% in size
MARV entry inh: qHTS for inhibitors of binding or entry into cells for Marburg Virus; AID 540276, 2011; 300,000 tested, 1.8% active; Marburg virus pseudotyped entry inhibition, cell reporter; Potency, µM (series often up to 37.8 µM), actives largely listed as inhibitors; calls by dose curve; tested in HEK293 cells
Cycloheximide cs: Cycloheximide Counterscreen for Small Molecule Inhibitors of Shiga Toxin | cell reporter, cycloheximide protein synthesis inhibition counterscreen | max response, % | 300,000 tested, 12% active | AID 2314, 2010; in the data active = max response mostly above about 13%, no sharp cut-off; inactive = mostly below about 14%; also: read at 38.3 µM for the half of the compounds with a filed dose
Each line names hits and unclear results; the compound was inactive in the other large screens. This is one part of a sample in which hits are shown more often than they occur.

N#CCC(=O)NNC(=S)Nc1ccccc1C(F)(F)F	none
C=CCSc1nnc2c(n1)OC(c1cccnc1)Nc1ccccc1-2 (stereo not drawn)	Shiga toxin inh 128, Cycloheximide cs 27
COc1ccc(N=C2CCS(=O)(=O)c3sccc32)cc1	LASV entry inh inconclusive, MARV entry inh inconclusive, Cycloheximide cs 41
Cc1sc(NC(=O)c2ccc(=O)n(C)n2)nc1-c1ccccc1	LASV entry inh inconclusive, Cycloheximide cs 31.7
COCCN(C(=O)COC(=O)c1cccs1)c1c(N)n(Cc2ccccc2)c(=O)[nH]c1=O	none (no result: VACV mCherry inh, LASV entry inh, VACV Venus inh, MARV entry inh)
CCCn1ncc(CN2CCC(C(=O)Nc3cccc(-c4cccc(F)c4)c3)CC2)c1C	VACV mCherry inh inconclusive, LASV entry inh inconclusive, VACV Venus inh inconclusive, MARV entry inh 2.5µM
Cc1ccccc1OCC(=O)Nc1ccc2c(c1)Cc1ccccc1-2	none (no result: VACV mCherry inh, VACV Venus inh)
Cc1ccc(C(=O)c2coc3ccc(O)c(Cl)c23)cc1	Shiga toxin inh 72, LASV entry inh inconclusive, Cycloheximide cs 36 (no result: VACV mCherry inh, VACV Venus inh)
CCCOc1c(OC)cccc1C1CC(=O)Nc2cc3c(cc21)OCO3 (stereo not drawn)	LASV entry inh 7.1µM, VACV Venus inh inconclusive, MARV entry inh inconclusive (no result: VACV mCherry inh)
CCOc1ccccc1Nc1ncnc2ccccc12	none (no result: VACV mCherry inh)
CCN(CC(=O)NC(C)C)Cc1nc2c(Br)cc(Br)cc2c(=O)[nH]1	none (no result: VACV mCherry inh, LASV entry inh, VACV Venus inh, MARV entry inh)
Cc1ccc(C(=O)n2c(=S)nc3ccccn32)cc1	Shiga toxin inh 54.0, Cycloheximide cs 48.8 (no result: VACV mCherry inh, LASV entry inh, VACV Venus inh, MARV entry inh)
Cc1cc(C)cc(NCc2nnc3n2CCCCC3)c1	none (no result: Shiga toxin inh, MARV entry inh, Cycloheximide cs)
COCC(=O)Nc1nc(-c2ccccc2)ns1	Cycloheximide cs 34.7 (no result: VACV mCherry inh, VACV Venus inh)
O=C(N/N=C1/CC2C=CCC12)c1ccco1 (stereo not drawn)	Shiga toxin inh 81, LASV entry inh inconclusive, MARV entry inh inconclusive, Cycloheximide cs 72
CC(=O)N1N=C(c2cccnc2)OC1c1ccc(C(C)C)cc1 (stereo not drawn)	MARV entry inh inconclusive
O=C1CC(C(=O)N2CCCc3ccccc32)CN1c1ccc(F)cc1 (stereo not drawn)	Shiga toxin inh 74.7, Cycloheximide cs 24.5
C/C(=N\Nc1cccc(Cl)c1)c1ccncc1	Cycloheximide cs 24 (no result: VACV mCherry inh, LASV entry inh, VACV Venus inh, MARV entry inh)
CC1=C(C(=O)OCc2ccccc2)C(/C=C/c2ccccc2)NC(=S)N1 (stereo not drawn)	LASV entry inh 13µM, VACV Venus inh inconclusive, MARV entry inh inconclusive
C[N+](C)(C)CC1CCCc2ccccc2C1=O (stereo not drawn)	LASV entry inh inconclusive, MARV entry inh inconclusive (no result: Shiga toxin inh, Cycloheximide cs)
FC(F)(F)c1ccc(CSc2ccccn2)cc1	Shiga toxin inh 53, Cycloheximide cs 19
O=C(O)CCCNc1cc(N2CCN(C(=O)c3ccco3)CC2)c2noc3c2c1C(=O)c1ccccc1-3	none
CC(SC1=NCCS1)C(=O)Nc1nnc(-c2ccc(Br)cc2)s1 (stereo not drawn)	Shiga toxin inh 37.7, Cycloheximide cs 20.6 (no result: LASV entry inh, MARV entry inh)
CC1=C(C(=O)OC(C)C)C(c2cn(-c3ccccc3)nc2-c2cccs2)NC(=O)N1 (stereo not drawn)	none (no result: VACV mCherry inh, VACV Venus inh)
Cc1ccccc1NC(=O)c1ccc(S(=O)(=O)N(C)C)cc1	none (no result: LASV entry inh, MARV entry inh)
CN1CCN(C(=O)/C=C/c2ccc3c(c2)OCO3)CC1	Cycloheximide cs 26
Cc1ccc(S(=O)(=O)N(Cc2c(F)cccc2Cl)C(=O)N2CCN(C)CC2)cc1	LASV entry inh inconclusive (no result: Shiga toxin inh, Cycloheximide cs)
c1csc(-c2nc(CN3CCSCC3)cs2)c1	Shiga toxin inh 75.6, LASV entry inh inconclusive, MARV entry inh inconclusive, Cycloheximide cs 45.3
CCOc1cccc(NC(=O)c2cnccc2C(F)(F)F)c1	none
O=C(CN1CC(=O)Oc2ccccc21)OCC(=O)c1ccccc1	none
COc1cccc(NC(=O)c2ccc(CN3CCN(c4ccccc4)CC3)cc2)c1	Shiga toxin inh 27, LASV entry inh inconclusive, MARV entry inh 5.8µM, Cycloheximide cs 17 (no result: VACV mCherry inh, VACV Venus inh)
O=C(NC(=S)NNC(=O)c1cccs1)c1ccccc1	Cycloheximide cs 11 (no result: VACV mCherry inh, LASV entry inh, VACV Venus inh, MARV entry inh)
O=C1/C(=C\c2ccccc2)SC(=S)N1CCC(=O)N1CCCCC1CCO (stereo not drawn)	Shiga toxin inh 39, Cycloheximide cs 35 (no result: VACV mCherry inh, LASV entry inh, VACV Venus inh, MARV entry inh)
COc1ccc(C2CC(c3ccccc3)=NN2C(=O)COC(=O)c2cccc(O)c2)cc1 (stereo not drawn)	MARV entry inh inconclusive (no result: Shiga toxin inh, Cycloheximide cs)

Screening data deposited in PubChem BioAssay by National Center for Advancing Translational Sciences (NCATS).
